According to the supplement of paper PMC10811239:

Each molecule was assayed on LEGO organoid PT (PTEN-/-; TP53-/-) (assay: bioluminescence (viable cell) signal fold change after vs before treatment, normalised to DMSO (ratio); higher = more tumour cell growth / less inhibition). Settings: 10 µM; treatment time 6 days.
Method: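 Luc2-labelled iPSC-derived glioblastoma-like organoids (LEGOs, genotypes PT = PTEN-/-;TP53-/-, PTCC = plus CDKN2A/B-/-, PTN = plus NF1-/-) were treated with 10 uM drug for 6 days (applied every other day) at 37 C. Bioluminescence imaging was done before treatment and 2 days after the last dose. BLI signals were normalised to the DMSO control on the same day and then to the pre-treatment signal (N=3).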
`COc1cc2ncnc(Nc3ccc(F)c(Cl)c3)c2cc1NC(=O)/C=C/CN1CCCCC1` [Dacomitinib] gave a bioluminescence of 0.37.
Molecule `CCN(CC)CCNC(=O)c1c(C)[nH]c(/C=C2\C(=O)Nc3ccc(F)cc32)c1C` [Sunitinib] has a bioluminescence of 0.391.
With `CC[C@H](C)C(=O)O[C@H]1C[C@@H](C)C=C2C=C[C@H](C)[C@H](CC[C@@H]3C[C@@H](O)CC(=O)O3)[C@H]21` [Lovastatin] the bioluminescence was 1.33.
Molecule `OC[C@H]1O[C@@H](n2cnc3c2NC=NC[C@H]3O)C[C@@H]1O` [Pentostatin] has a bioluminescence of 0.674.
In the case of `CCN(CC)C(=O)[C@@]1(c2ccccc2)C[C@H]1CN.Cl` [Milnacipran ((1S-cis) hydrochloride)], the bioluminescence is reported as 0.856.
`CO[C@H]1C(=O)[C@]2(C)[C@@H](OC)C[C@H]3OC[C@@]3(OC(C)=O)[C@H]2[C@H](OC(=O)c2ccccc2)[C@]2(O)C[C@H](OC(=O)[C@H](O)[C@@H](NC(=O)OC(C)(C)C)c3ccccc3)C(C)=C1C2(C)C` [Cabazitaxel] was tested, and the bioluminescence was 1.15.
With `CCOc1nc2cccc(C(=O)O)c2n1Cc1ccc(-c2ccccc2-c2nn[nH]n2)cc1` [Candesartan] the bioluminescence was 0.993.
For `Cc1oncc1C(=O)Nc1ccc(C(F)(F)F)cc1` [Leflunomide], the bioluminescence was 2.01.
`CN(C/C=C/C#CC(C)(C)C)Cc1cccc2ccccc12` [Terbinafine] gave a bioluminescence of 0.601.
`CO/N=C(\C(=O)N[C@@H]1C(=O)N2C(C(=O)[O-])=C(COC(C)=O)CS[C@H]12)c1csc(N)n1.[Na+]` [Cefotaxime sodium] showed a bioluminescence of 0.745.
`C[C@@H](Oc1cc(-c2cnn(C3CCNCC3)c2)cnc1N)c1c(Cl)ccc(F)c1Cl` [Crizotinib] was tested, and the bioluminescence was 0.492.
`Nc1ccn([C@@H]2CS[C@H](CO)O2)c(=O)n1` [Lamivudine] gave a bioluminescence of 0.906.
`CN=C(NC#N)NCCSCc1nc[nH]c1C` [Cimetidine] was tested, and the bioluminescence was 1.14.
Molecule `CCc1cccc2c3c([nH]c12)C(CC)(CC(=O)O)OCC3` (stereo not given) [Etodolac] has a bioluminescence of 1.
Molecule `CCc1nn(CCCN2CCN(c3cccc(Cl)c3)CC2)c(=O)n1CCOc1ccccc1.Cl` [Nefazodone hydrochloride] has a bioluminescence of 1.4.
With `Nc1nc(=O)c2c(CCc3ccc(C(=O)N[C@@H](CCC(=O)[O-])C(=O)[O-])cc3)c[nH]c2[nH]1.Nc1nc(=O)c2c(CCc3ccc(C(=O)N[C@@H](CCC(=O)[O-])C(=O)[O-])cc3)c[nH]c2[nH]1.O.O.O.O.O.[Na+].[Na+].[Na+].[Na+]` [Pemetrexed Disodium Hydrate] the bioluminescence was 1.33.
Molecule `COc1ccc(CNc2nc(N3CCC[C@H]3CO)ncc2C(=O)NCc2ncccn2)cc1Cl` [Avanafil] has a bioluminescence of 0.905.
In the case of `O=C(CCCCCCC(=O)Nc1ccccc1)NO` [Vorinostat], the bioluminescence is reported as 1.13.
`FC(F)(F)c1ccc(CNc2ccc(Cc3c[nH]c4ncc(Cl)cc34)cn2)cn1` [Pexidartinib] was tested, and the bioluminescence was 0.7.
`COc1cc2c(cc1OC)C(=O)C(CC1CCN(Cc3ccccc3)CC1)C2` (stereo not given) [Donepezil] was tested, and the bioluminescence was 0.84.
`CS(=O)(=O)CCNCc1ccc(-c2ccc3ncnc(Nc4ccc(OCc5cccc(F)c5)c(Cl)c4)c3c2)o1.Cc1ccc(S(=O)(=O)O)cc1.Cc1ccc(S(=O)(=O)O)cc1` [Lapatinib Ditosylate] gave a bioluminescence of 1.34.
`Cl.Nc1c2c(nc3ccccc13)CCCC2.O` [Tacrine hydrochloride hydrate] gave a bioluminescence of 0.719.
For `C[C@]12C=CC(=O)C=C1CC[C@@H]1[C@@H]2C(=O)C[C@@]2(C)[C@H]1CC[C@]2(O)C(=O)CO` [Prednisone], the bioluminescence was 1.13.
Work on `CCC(=O)NCC[C@@H]1CCc2ccc3c(c21)CCO3` [Ramelteon] yielded a bioluminescence of 0.961.
`CN(C)CCCN1c2ccccc2CCc2ccc(Cl)cc21.Cl` [Clomipramine hydrochloride] was tested, and the bioluminescence was 0.859.
Work on `O=c1[nH]c(=O)n(C2CCCO2)cc1F` (stereo not given) [Tegafur] yielded a bioluminescence of 1.04.
`CCc1c2c(nc3ccc(OC(=O)N4CCC(N5CCCCC5)CC4)cc13)-c1cc3c(c(=O)n1C2)COC(=O)[C@]3(O)CC` [Irinotecan] gave a bioluminescence of 2.7.
Work on `Cl.N=C1CCCN1Cc1[nH]c(=O)[nH]c(=O)c1Cl` [Tipiracil hydrochloride] yielded a bioluminescence of 0.741.
Molecule `CC1(C)S[C@@H]2[C@H](NC(=O)[C@H](N)c3ccc(O)cc3)C(=O)N2[C@H]1C(=O)O.O.O.O` [Amoxicillin trihydrate] has a bioluminescence of 1.03.
Molecule `NC(=O)c1ncn([C@@H]2O[C@H](CO)[C@@H](O)[C@H]2O)n1` [Ribavirin] has a bioluminescence of 0.826.
In the case of `COc1cc(Nc2ncc(F)c(Nc3ccc4c(n3)N(COP(=O)(O)O)C(=O)C(C)(C)O4)n2)cc(OC)c1OC` [Fostamatinib], the bioluminescence is reported as 0.0894.
Work on `Cl.Clc1cccc(Cl)c1NC1=NCCN1` [Clonidine hydrochloride] yielded a bioluminescence of 1.1.
Work on `CNC(=O)c1cc(Oc2ccc(NC(=O)Nc3ccc(Cl)c(C(F)(F)F)c3)cc2)ccn1.Cc1ccc(S(=O)(=O)O)cc1` [Sorafenib tosylate] yielded a bioluminescence of 0.401.
Molecule `Cc1cc(C)nc(NS(=O)(=O)c2ccc(N)cc2)n1` [Sulfamethazine] has a bioluminescence of 0.814.
`Cc1cc(C)cc(OCC2CNC(=O)O2)c1` (stereo not given) [Metaxalone] was tested, and the bioluminescence was 1.24.
For `CCCN(CCC)CCc1cccc2c1CC(=O)N2.Cl` [Ropinirole hydrochloride], the bioluminescence was 1.27.
Molecule `COc1c(N2CCNC(C)C2)c(F)cc2c(=O)c(C(=O)O)cn(C3CC3)c12` (stereo not given) [Gatifloxacin] has a bioluminescence of 1.66.
Work on `CCCCCCCCc1ccc(CCC(N)(CO)CO)cc1.Cl` [Fingolimod hydrochloride] yielded a bioluminescence of 1.07.
Work on `CC1=C(CC(=O)O)c2cc(F)ccc2/C1=C\c1ccc(S(C)=O)cc1` (stereo not given) [Sulindac] yielded a bioluminescence of 2.8.
Work on `O=C(CCCN1CCC(O)(c2ccc(Cl)cc2)CC1)c1ccc(F)cc1` [Haloperidol] yielded a bioluminescence of 0.925.
